{"source": "PubChem BioAssay (EPA / NIEHS)", "note": "Where a structure was tested more than once in an assay, its records may differ in their call. Active and inactive are the calls of the source. How the source made its calls: active means hit-call score of the fitted dose curve at least 0.9, where 1 is the maximum; inactive means score below 0.9.", "data": [{"target": "Transcriptional activator Myb (Homo sapiens) (UniProt P10242)", "sequence (P10242 whole entry, looked up)": "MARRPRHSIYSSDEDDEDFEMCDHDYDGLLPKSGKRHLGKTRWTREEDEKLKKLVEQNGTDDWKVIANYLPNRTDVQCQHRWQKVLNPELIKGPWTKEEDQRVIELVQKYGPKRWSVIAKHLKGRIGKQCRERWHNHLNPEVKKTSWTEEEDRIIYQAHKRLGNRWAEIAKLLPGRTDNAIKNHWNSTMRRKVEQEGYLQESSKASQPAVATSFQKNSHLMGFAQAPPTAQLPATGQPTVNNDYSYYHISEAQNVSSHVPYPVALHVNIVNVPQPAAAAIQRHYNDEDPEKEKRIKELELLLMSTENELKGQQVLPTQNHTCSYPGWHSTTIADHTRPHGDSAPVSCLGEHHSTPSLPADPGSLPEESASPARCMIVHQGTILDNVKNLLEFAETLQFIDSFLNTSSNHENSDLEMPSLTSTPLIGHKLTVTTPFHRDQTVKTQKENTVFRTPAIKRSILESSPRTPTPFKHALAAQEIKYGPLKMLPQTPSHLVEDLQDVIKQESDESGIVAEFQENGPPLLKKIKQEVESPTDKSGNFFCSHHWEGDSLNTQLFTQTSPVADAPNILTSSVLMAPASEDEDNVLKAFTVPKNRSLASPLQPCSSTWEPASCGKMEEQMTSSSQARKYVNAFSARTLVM", "assay": "ATG_Myb_CIS: Attagene CIS-FACTORIAL HepG2 Assay for human Myeloblastosis (Myb) Proto-Oncogene Transcription Factor (AID 2282986)", "conditions": "HepG2 Attagene CIS-FACTORIAL Myb reporter transcription; actives raise or lower the signal", "procedure": "ATG_CIS is a cell-based, multiplexed-readout assay that uses HepG2, a human liver cell line, with measurements taken at 24 hours after chemical dosing in a 24-well plate.ATG_Myb_CIS is one of 52 assay component(s) measured or calculated from the ATG_CIS assay. It is designed to make measurements of mRNA induction, a form of inducible reporter, as detected with fluorescence intensity signals by Reverse transcription polymerase chain reaction (RT-PCR) and Capillary electrophoresis technology.Data from the assay component ATG_Myb_CIS was analyzed into 1 assay endpoint. This assay endpoint, ATG_Myb_CIS, was analyzed with bidirectional fitting relative to DMSO as the negative control and baseline of activity. Using a type of inducible reporter, measures of mRNA for gain or loss-of-signal activity can be used to understand the reporter gene at the transcription factor-level as they relate to the gene MYB. Furthermore, this assay endpoint can be referred to as a primary readout, because this assay has produced multiple assay endpoints where this one serves a reporter gene function. To generalize the intended target to other relatable targets, this assay endpoint is annotated to the dna binding intended target family, where the subfamily is MYB proteins.\nHuman liver HepG2 cells are transiently transfected with multiple reporter transcription units (MRTUs) in 6-well plates using FuGene 6 reagent (Roche; 3 ml FuGene/1 mg DNA). The MRTU constructs are regulated by a cis-regulating element (promoter). […] A major difference between the CIS and TRANS system is that in CIS activities of endogenous TFs are measured, whereas the TRANS assay evaluates changes in activities of exogenous, chimeric NR-Gal4 proteins. […] At the end of 24 hour incubation, total RNA was isolated using TriZol reagent (Invitrogen). The isolated RNA is then reverse-transcribed using oligo(dT) primer and Mo-MLV reverse transcriptase (Invitrogen) with DNAse I (Ambion) treatment for 30 min. The one-tenth of the produced cDNA was amplified by PCR using Taq DNA polymerase (Invitrogen) and two reporter sequence-specific primers. The PCR products were fluorescently labeled by primer extension with 6-arboxyfluorescein (6-FAM) 5'-labeled reporter sequence-specific primer (2 min at 95 C, 20 s at 68 C and 10 min at 72 C) and these products were digested with 5U of HpaI (New England Biolabs) for 2h at 37 C. The fragments were purified using Qiaquick PCR columns (Qiagen), analyzed on an ABI 3130xL genetic analyzer (Applied Biosystems) with peak positions identified by using a set of X-rhodamine (ROX)-labeled MapMarker1000 molecular weight standards (BioVentures). The raw capillary electrophoresis data was processed using Attagraph software (Attagene).", "values": [{"smiles": "c1ccc(N=NNc2ccccc2)cc1", "outcome": "inactive"}, {"smiles": "CCC1(c2ccc(N)cc2)CCC(=O)NC1=O", "note": "(stereo not given)", "outcome": "inactive"}, {"smiles": "Clc1nc(Cl)nc(Cl)n1", "outcome": "inactive"}, {"smiles": "COP(=S)(OC)Oc1ccc(S(=O)(=O)N(C)C)cc1", "outcome": "inactive"}, {"smiles": "CC(C)(c1ccccc1)c1ccc(O)c(C(C)(C)c2ccccc2)c1", "outcome": "inactive"}, {"smiles": "CCOP(=S)(OCC)SCSP(=S)(OCC)OCC", "outcome": "inactive"}, {"smiles": "CCCCCCCCCl", "outcome": "inactive"}, {"smiles": "O=C(Nc1ccc2[nH]ccc2c1)c1cc2cc(F)ccc2n1Cc1cccc(F)c1", "outcome": "inactive"}, {"smiles": "COP(=O)(OC)O/C(=C\\Cl)c1cc(Cl)c(Cl)cc1Cl", "AC50": "170 µM (active)"}, {"smiles": "CC(C#N)CCC#N", "note": "(stereo not given)", "outcome": "inactive"}, {"smiles": "Nc1ccc(Cl)cc1C(=O)c1ccccc1", "outcome": "inactive"}, {"smiles": "COc1cc(OC)nc(NC(=O)NS(=O)(=O)c2ncccc2C(=O)N(C)C)n1", "outcome": "inactive"}, {"smiles": "CCOP(=S)(OCC)SCCS(=O)(=O)CC", "outcome": "inactive"}, {"smiles": "O=C/C=C/c1ccccc1", "outcome": "inactive"}, {"smiles": "ClCC(Cl)CCl", "outcome": "inactive"}, {"smiles": "O=[N+]([O-])c1ccc(O)c([N+](=O)[O-])c1", "outcome": "inactive"}, {"smiles": "CCOP(=S)(OCC)Oc1nc(Cl)c(Cl)cc1Cl", "outcome": "inactive"}, {"smiles": "C=CC(=O)N(C)C", "outcome": "inactive"}, {"smiles": "CC1(C)Cc2cccc(O)c2O1", "outcome": "inactive"}, {"smiles": "O=C1C2(Cl)C3(Cl)C4(Cl)C(Cl)(Cl)C5(Cl)C3(Cl)C1(Cl)C5(Cl)C24Cl", "note": "(stereo not given)", "outcome": "inactive"}, {"smiles": "O=c1[nH]c(=O)[nH]c(=O)[nH]1", "outcome": "inactive"}, {"smiles": "Nc1ccc(-c2ccc(N)c(Cl)c2)cc1Cl", "outcome": "inactive"}, {"smiles": "O=C(c1ccccc1)C(Cl)Cl", "outcome": "inactive"}, {"smiles": "Clc1ccc(C2(Cn3cncn3)CC(Br)CO2)c(Cl)c1", "note": "(stereo not given)", "outcome": "inactive"}, {"smiles": "CC1(C)CCC(Cc2ccc(Cl)cc2)C1(O)Cn1cncn1", "note": "(stereo not given)", "outcome": "inactive"}, {"smiles": "O=C(O)C(F)(F)C(F)(F)C(F)(F)C(F)(F)C(F)(F)C(F)(F)C(F)(F)C(F)(F)C(F)(F)C(F)(F)F", "AC50": "154 µM (active)", "outcome": "inactive"}, {"smiles": "NC(=S)Nc1ccccc1", "outcome": "inactive"}, {"smiles": "CCOC(=O)/C=C(C)/C=C/C[C@@H](C)CCCC(C)C", "AC50": "152 µM (active)"}, {"smiles": "NC(=O)O", "outcome": "inactive"}, {"smiles": "BrCCBr", "outcome": "inactive"}, {"smiles": "O=[N+]([O-])c1c(Cl)c(Cl)cc(Cl)c1Cl", "outcome": "inactive"}, {"smiles": "CCCCCCCCc1ccc(O)cc1", "outcome": "inactive"}, {"smiles": "Nc1cccc2ccccc12", "outcome": "inactive"}, {"smiles": "CC(=O)[O][Hg][c]1ccccc1", "outcome": "inactive"}, {"smiles": "COP(=S)(OC)Oc1c(Cl)cc(C)cc1Cl", "outcome": "inactive"}, {"smiles": "O=S(=O)(c1ccc(Cl)cc1)c1ccc(Cl)cc1", "outcome": "inactive"}, {"smiles": "COc1ccccc1OC", "outcome": "inactive"}, {"smiles": "CC(Br)C(=O)O", "note": "(stereo not given)", "outcome": "inactive"}, {"smiles": "COC(=O)Cc1ccccc1", "outcome": "inactive"}]}]}
